# AmpC inh no detg: inhibitors of E. coli AmpC beta-lactamase without detergent. AmpC nitrocefin hydrolysis, absorbance 480 nm, 0.0001% Triton. Potency, µM (top dose mostly 57.1 µM), for the others: at the highest dose activity change, negative = inhibition, usual class: inhibitors. 330,000 compounds, 0.52% hits. AID 485341;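 also: plate controls were no compound for no effect and no enzyme for full effect; nearly all actives have a fitted effect of over 20% in size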
# Target sequence (P00811 whole entry, looked up): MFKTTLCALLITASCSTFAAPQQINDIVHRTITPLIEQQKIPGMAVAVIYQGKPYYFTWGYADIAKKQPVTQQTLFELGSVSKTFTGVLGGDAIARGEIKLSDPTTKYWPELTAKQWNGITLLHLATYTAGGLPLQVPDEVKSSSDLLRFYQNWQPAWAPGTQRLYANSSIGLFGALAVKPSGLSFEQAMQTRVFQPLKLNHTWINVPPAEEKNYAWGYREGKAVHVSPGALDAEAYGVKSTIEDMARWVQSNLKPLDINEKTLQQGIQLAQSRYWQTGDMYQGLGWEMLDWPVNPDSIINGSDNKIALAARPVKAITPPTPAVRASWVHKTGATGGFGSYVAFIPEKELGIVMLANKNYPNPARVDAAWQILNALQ
#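 AmpC (5.3 nM in the dispensed reagent) in 20 mM phosphate pH 7.0 with 0.01% (detergent screen) or 0.0001% Triton X-100 was preincubated with compounds for 15 min at room temperature. Nitrocefin was then added from an 800 uM solution, and hydrolysis was followed at 480 nm.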
# Pf growth 48h: P. falciparum growth inhibition at 48 hours (one generation). Potency, µM (highest dose often 28.7 µM), for the others: at the highest dose activity change, negative = inhibition, hits mostly inhibitors. P. falciparum luciferase growth in erythrocytes, 48 h. 310,000 compounds, 5.9% hits
#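 Compounds are pin-transferred into medium, infected erythrocytes (2% hematocrit, 0.1% parasitemia final) are added, and plates sit one parasite generation at 37 C in 5% CO2. Detection reagent is then added and luminescence measured.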
# AmpC inh detg: AmpC beta-lactamase inhibition with detergent present; AID 485294; AmpC hydrolysis of nitrocefin, absorbance 480 nm, 0.01% Triton; Potency, µM (titrated, usually from 114 µM), for the others: at the top dose activity change, negative = inhibition, most hits filed as inhibitors; 370,000 compounds, 0.041% hits;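 also: 0% = no-compound wells and -100% = no-enzyme wells; nearly all actives have a fitted effect of over 25% in size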
#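 20 mM phosphate pH 7.0 + 0.01% (detergent screen) or 0.0001% Triton X-100; 5.3 nM AmpC reagent; cpd preinc 15 min RT; nitrocefin (800 uM stock) to start; A480 q20 s × 4 min; Activity was normalised to no-enzyme and no-compound control wells.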
# AMA1-RON2 inh: AMA1-RON2 (P. falciparum) interaction inhibition. AlphaScreen AMA1-biotinylated RON2 peptide binding. Potency, µM (titrated, usually from 58.2 µM), inactives show at the highest dose activity change, negative = inhibition, actives largely listed as inhibitors. 360,000 compounds, 0.2% hits. AID 720542;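 also: 0% = vehicle wells and -100% = peptide control; nearly all actives have a fitted effect of over 45% in size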
#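 AMA1 (3D7) with his tag at 25 nM final met compounds first, then biotinylated RON2 peptide at 25 nM; detection used donor plus acceptor beads, 10 µg/mL apiece, read by AlphaScreen after 30 min at room temperature.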
# Pf growth 96h: P. falciparum growth inhibition at 96 hours; P. falciparum luciferase reporter growth, 96 h; Potency, µM (doses to about 28.7 µM), without a hit: at the top dose activity change, negative = inhibition, actives largely listed as inhibitors; 320,000 compounds, 6.9% hits; AID 504834
#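 P. falciparum expressing integrated firefly luciferase grown in erythrocytes (2% hematocrit, 0.05% parasitemia final) with compounds for 96 hours at 37 C, 5% CO2. Growth inhibition read as loss of luminescence after adding luciferase detection reagent.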
# HCV inh: inhibitors of hepatitis C virus infection; Huh7.5.1 HCVcc-Cre infection, luciferase reporter, 44 h; 340,000 compounds, 3.4% hits; Potency, µM (doses to about 41.8 µM), for inactives: top-dose activity change, negative = inhibition, actives largely listed as inhibitors; AID 651820
#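 Infectious HCV cell culture screen: compound-treated cells (1,000/well, pre-plated 4 h) are infected with HCVcc-Cre at roughly 0.5 moi and grown 44 h. Infection is quantified by luciferase signal after 15 min substrate incubation at room temperature.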
# * hit, by the source's call; ? = inconclusive; / = not tested or not shown; [ ] = remark or other dose. This is a sample that favours compounds with a hit; in the whole collection about 11% have one here. Calls follow the shape of the dose curve; as a rule, active = well fitted curve in the direction sought with a large enough effect; inconclusive = small, poorly fitted or top-dose-only effect, or another doubt; inactive = no such curve, though single readings can be large; an effect the other way counts as inactive or inconclusive. Unless noted, % is scaled to controls: 0 for no effect and ±100 for the full control effect; potency is read from the fitted curve at half-maximal effect.
SMILES,AmpC inh no detg,Pf growth 48h,AmpC inh detg,AMA1-RON2 inh,Pf growth 96h,HCV inh
CC(Oc1cccc(Cl)c1)C(=O)Nc1ccc(N2CCOCC2)cc1N1CCOCC1 (configuration not stated),213%,6.6µM*,-12%,?,?,0%
COc1ccc(-n2c(=O)c3sc4ccccc4c3n(CC(=O)NC3CCCCC3)c2=O)cc1,/,/,10%,/,/,/
CCCCCCCCCCCCOC(=O)C[N+](C)(C)C,124%,?,0%,-14%,0%,-6%
CCS(=O)(=O)N1CCC(C(=O)NCc2ccc(OC)cc2)CC1,-3%,14%,2%,-6%,5.9µM*,26%
COc1cc(C(=O)NC(=S)Nc2ccc3c(c2)C(=O)N(C)C3=O)cc(OC)c1OC,-12%,47%,3%,25%,6%,10µM*
CCOc1ccc(C(C)=O)cc1Cn1nc(C(=O)O)c2ccccc2c1=O,10%,-28%,-18%,3%,-11%,7.9µM*
COc1cc(-c2nnc3sc(C4CCCCC4)nn23)cc(OC)c1OC,121%,8.3µM*,?,0%,5.2µM*,?
CCOc1ccc(CN2CCN(S(=O)(=O)c3ccc(Cl)cc3)CC2)cc1,/,/,3%,/,/,/
Oc1ccc(CN2CCCCC2)nc1-c1ccccc1,-11%,0.52µM*,-12%,18%,?,1%
CC(C)C[C@H](NC(=O)[C@@H](Cc1c[nH]c2ccccc12)NC(=O)[C@@H](Cc1ccc(O)cc1)NC(=O)[C@@H](CO)NC(=O)[C@@H](Cc1c[nH]c2ccccc12)NC(=O)C(Cc1cnc[nH]1)NC(=O)C1CCC(=O)N1)C(=O)N[C@@H](CCCN=C(N)N)C(=O)N1CCC[C@@H]1C(=O)NCC(N)=O (some centres not stated),/,10%,/,/,?,/
CCOC(=O)C1CCN(S(=O)(=O)c2nc3nc(C)cc(C)n3n2)CC1,-14%,2%,2%,-10%,10µM*,5%
CC(=O)N1c2ccc(S(=O)(=O)N3CCC(C(=O)Nc4cc(C)cc(C)c4)CC3)cc2CC1C (configuration not stated),-7%,?,1%,13%,?,3%
CCCCN1C(=O)C(NC(=O)c2ccc(C(C)(C)C)cc2)(C(F)(F)F)C(C(=O)OC)=C1C (configuration not stated),/,/,0%,/,/,/
CNS(=O)(=O)c1cn(CC(=O)Nc2cccc(C(F)(F)F)c2)cc1S(=O)(=O)NC,/,/,17%,/,/,/
CCn1c(=O)cc(SCC(=O)NCCc2cc(OC)ccc2OC)c2ccccc21,/,/,8%,/,/,/
Cc1c(Cl)cccc1NC(=O)CSc1cc(-c2ccccc2)ncn1,/,/,0%,/,/,/
COc1ccccc1C(=O)NCCn1cc(SCc2ccc(C)cc2)c2ccccc21,/,/,2%,/,/,/
Cn1c(=O)[nH]c(=O)c2c1nc([N+](=O)[O-])n2Cc1ccccc1,-4%,7.4µM*,7%,-8%,13µM*,-84%
CCC(=O)N1c2ccccc2CC1C(=O)NCCc1ccc(Cl)cc1 (configuration not stated),/,/,7%,/,/,/
O=C(CSc1n[nH]c(-c2cccs2)n1)N1CCN(S(=O)(=O)c2ccc3ccccc3c2)CC1,-16%,/,0%,-3%,5.9µM*,?
Cc1cc(C)c(S(=O)(=O)NCc2nc3nc(C)cc(C)n3n2)c(C)c1,-18%,-7%,?,16%,12µM*,2%
COc1ccc(-c2csc(N(CC3CCCO3)C(=O)c3ccc(C)cc3)n2)cc1 (configuration not stated),-21%,5.2µM*,?,-22%,10µM*,?
Cc1ccc(C)c(NC(=O)C2CCN(c3ncnc4c3nc3n4CCCCC3)CC2)c1,/,/,11%,/,/,/
CN(CC(=O)N1CCCCC1)S(=O)(=O)c1cccc2nsnc12,-1%,?,2%,26%,?,0%
CCCCCCn1c(SCC(=O)OC)nc2c1c(=O)[nH]c(=O)n2C,3%,8%,?,-2%,2%,5µM*
SMILES,AmpC inh no detg,Pf growth 48h,AmpC inh detg,AMA1-RON2 inh,Pf growth 96h,HCV inh
CCC(=O)Nc1cccc(C(=O)OC)c1,-6%,46%,-15%,1%,-1%,0%
CCC(=O)N1c2ccccc2CC1C(=O)NCCCN1CCN(c2cccc(Cl)c2)CC1 (configuration not stated),/,/,13%,/,/,/
CC(=O)NNc1ncnc2c1cnn2-c1ccc(C)c(Cl)c1,-4%,124%,-1%,66%,8.3µM*,?
CC1CN(C(=O)Nc2ccc(C(=O)NCc3cccc(F)c3)cc2)c2ccccc2S1 (configuration not stated),/,/,14%,/,/,/
OCCC1CN(Cc2ccccc2-c2ccco2)CCN1Cc1ccccc1 (configuration not stated),82%,?,9%,-4%,9.3µM*,-2%
N#Cc1cc(Sc2ccccn2)c([N+](=O)[O-])cc1C#N,-22%,3.7µM*,3%,-6%,69%,23%
CCN(CC)C(=O)Cn1cc(SCC(=O)NC)c2ccccc21,-14%,14%,1%,-6%,12µM*,3%
COc1ccc2[nH]c3c(c2c1)CCN1C(=O)N([C@@H](C)C(=O)NCCc2ccc(F)cc2)C(=O)[C@]31C,30%,-29%,2%,?,8.3µM*,?
Cc1ccc(CNC(=O)c2nnn(Cc3ccc(F)cc3)c2N)cc1,/,/,22%,/,/,/
OCC1OC(n2cnc3c(NCc4ccco4)ncnc32)C(O)C1O (configuration not stated),/,/,/,3%,/,?
Cc1ccc(S(=O)(=O)N2CCN(C(=O)C3CCN(C(=O)c4ccc(F)cc4)CC3)CC2)c(C)c1,160%,13µM*,?,4%,?,11µM*
Cc1cccc(NC(=O)c2cc(-c3ccc4c(c3)OCCO4)on2)c1,/,/,19%,/,/,/
O=C(Nc1cccc(Cl)c1)N(Cc1nc2ccccc2c(=O)[nH]1)Cc1cccs1,-23%,7.4µM*,?,51%,?,1%
CC(=O)N1CCN(S(=O)(=O)c2cccc(C(=O)NC3CCCC(C)C3C)c2)CC1 (configuration not stated),/,/,/,2%,/,/
CCOc1ccc(CCNC(=O)CN2C(=O)COc3ccc(S(=O)(=O)N(CC)CC)cc32)cc1,/,/,7%,/,/,/
Cc1ccccc1NC(=O)CCn1cnc2onc(-c3ccc(F)cc3)c2c1=O,/,/,-2%,/,/,/
COc1ccc(C(c2sc3nc(C)nn3c2O)N2CCC(O)CC2)cc1OC (configuration not stated),2%,-1%,?,-7%,2%,15%
CCCc1cc(Nc2c(C)n(C)n(-c3ccccc3)c2=O)n2c(nc3ccccc32)c1C#N,42%,1.7µM*,-14%,4%,-2%,-5%

# Assay outcomes: PubChem BioAssay, National Center for Advancing Translational Sciences (NCATS)
